Assay results reported in PubChem BioAssay (NCI).
About 79,000 compounds went through this panel and 15% of them were active in at least one assay; those are over-represented in the sample as a whole. The source made the active and inactive calls. Rule as the data show it: active = growth inhibition above about 70%; inactive = the rest.

assay: NCI Yeast Anticancer Drug Screen. Data for the mlh1 rad18 strain (AID 175); details: S. cerevisiae mlh1 rad18 strain growth inhibition; at 50.0 µM; stronger effect = higher value
In short: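 Cells of a genetically altered yeast strain, deficient in DNA damage repair, were treated with compound. Their growth was then compared with that of vehicle-treated cultures to give inhibition.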

| Compound | growth inhibition |
| --- | --- |
| O=C(N/N=C/C=C/c1ccccc1)NNC(=O)c1cc([N+](=O)[O-])cc([N+](=O)[O-])c1 | 24.2% (inactive) |
| N#CC(=C1C=CC(=NOC(=O)c2ccccc2)C=C1)c1ccccc1 | -6.85% (inactive) |
| CC(=O)C(CCCCCCCCCCC(C(C)=O)C(C)=O)C(C)=O | -10.2% (inactive) |
| CN(C)CCCN1CCC2(CCC(C(C)(C)C)CC2)CC1 | 49.8% (inactive) |
| O=S(=O)(O)Cc1cccc2ccccc12 | 22.6% (inactive) |
| CC(=O)C1CC(CCC2([N+](=O)[O-])CCC(C)(O)C(C(C)=O)C2)([N+](=O)[O-])CCC1(C)O (stereo not given) | 20.6% (inactive) |
| CCC1CN1C(=O)c1cc(C(=O)N2CC2CC)cc(C(=O)N2CC2CC)c1 (stereo not given) | 20% (inactive) |
| CN(C)CCNCCN | -15.6% (inactive) |
| C[CH2][Sn]([CH2]C)([N](c1ccccn1)c1ccccn1)[N](c1ccccn1)c1ccccn1 | -25.1% (inactive) |
| Brc1ccc(/C=C/c2ccnnc2)cc1 | 34.4% (inactive) |
| C1OC2OC3OCOC3C2O1 (stereo not given) | -8.8% (inactive) |
| C/C(O)=C(/C=NC(=S)c1ccncc1)C(=O)Nc1ccccc1 | -36.3% (inactive) |
| O=C(O)CCNC(=O)c1ccccc1O | -56.8% (inactive) |
| [N-]=[N+]=Nc1cc(=O)n(-c2ccccc2)c2ccccc12 | -22.3% (inactive) |
| CC(=O)Nc1ccc2c(c1)Cc1cccc(O)c1-2 | 10.1% (inactive) |
| Cc1ccc(S(=O)(=O)[N-]C2C(=O)c3ccccc3C(=O)C2[n+]2cccc(C(N)=O)c2)cc1 (stereo not given) | -38.8% (inactive) |
| O=C(CC(C(=O)c1ccc(F)cc1)c1ccsc1)c1cccs1 (stereo not given) | 3% (inactive) |
| CCOCCOCCOC(=O)C(C)O (stereo not given) | -3.4% (inactive) |
| CNC(=O)CCCCC(=O)NC | -19.2% (inactive) |
| C#CCN(N=O)C(=O)NC(CCCCNC(=O)OCc1ccccc1)C(=O)OCc1ccccc1 (stereo not given) | 0.6% (inactive) |

| Compound | growth inhibition |
| --- | --- |
| O=S(=O)(SSS(=O)(=O)c1ccc(Cl)c(Cl)c1)c1ccc(Cl)c(Cl)c1 | 11.7% (inactive) |
| O=C(O)C(c1ccc(-c2ccccc2)cc1)C1CCCCC1 (stereo not given) | 40.5% (inactive) |
| CC(=O)OC(Cn1cncn1)(Cn1cncn1)c1ccc(Cl)cc1Cl | 56.7% (inactive) |
| CCO/C(O)=c1/s/c(=C2/SC(=S)N(c3ccc(C)cc3)C2=O)n(-c2ccccc2)c1=N | -28.4% (inactive) |
| O=C(N/N=C1\C(=O)N(c2nccs2)C(=O)C(=O)C1c1nc2ccccc2s1)c1ccccc1O (stereo not given) | 34.1% (inactive) |
| CCNC(=O)CCN(C(=O)O)S(=O)(=O)c1ccc(NC(=O)c2ccccc2)cc1 | -13.9% (inactive) |
| C[C@]1(CO)[C@H]2CC[C@@]34C=C[C@@](CO)(CC[C@H]3[C@]2(C)CC[C@H]1O)C4 | -48.4% (inactive) |
| NC(N)=N/N=C/c1c(-c2ccc(Cl)cc2)nc2n1CCS2 | -25.2% (inactive) |
| O=C(Nc1ccc(Cl)cc1)/C(Cc1cccc[n+]1[O-])=N\Nc1ccc([N+](=O)[O-])cc1[N+](=O)[O-] | -20.2% (inactive) |
| CNC(=O)c1ccccc1CC(O)c1ccccc1 (stereo not given) | 8.95% (inactive) |
| C=C(C)/C=N/NS(=O)(=O)c1ccc(C)cc1 | 4.9% (inactive) |
| CCOC(=O)Nc1nc(-c2ccc(Br)cc2)cs1 | -17.9% (inactive) |
| C=C1C(=O)O[C@@H]2C[C@]3(C)[C@@H](C[C@H]12)[C@](C)(O)CC[C@@H]3O | 0.3% (inactive) |
| CN(C)c1ccc(/C=C(\NC(=O)c2ccccc2)C(=O)NC(CC(=O)O)C(=O)O)cc1 (stereo not given) | -0.55% (inactive) |
| NCc1c(C(N)=O)ncn1Cc1ccccc1 | -6.05% (inactive) |
| COC1OC(CO)C(O)C(O)C1Br (stereo not given) | 21.2% (inactive) |
| CCOC(=O)c1ccc(CSc2ccc(N)cc2)c([N+](=O)[O-])c1 | 20.2% (inactive) |
| O=CCCC1CCCCC1 | -5.7% (inactive) |
| Br/C=C\Br | 5.35% (inactive) |
| Nc1cccc(C(F)(F)F)c1[N+](=O)[O-] | 18.1% (inactive) |
